Among the data in paper PMC7862700, “An all-to-all approach to the identification of sequence-specific readers for epigenetic DNA modifications on cytosine” are binding signal values, retold here.

Assay in all cases: DAPPL (digital affinity profiling via proximity ligation, sequencing); 10 mM Tris-HCl pH 7.5, 50 mM NaCl, 1 mM DTT, 4% glycerol, room temperature, 30 min; GST-TFs on glutathione beads, 16-mer random dsDNA library, 0.1% formaldehyde crosslink after washing; high values mean tight binding
Assay [1] deals with T1, FEV (Homo sapiens, UniProt Q99581 1-238).
T1 sequence: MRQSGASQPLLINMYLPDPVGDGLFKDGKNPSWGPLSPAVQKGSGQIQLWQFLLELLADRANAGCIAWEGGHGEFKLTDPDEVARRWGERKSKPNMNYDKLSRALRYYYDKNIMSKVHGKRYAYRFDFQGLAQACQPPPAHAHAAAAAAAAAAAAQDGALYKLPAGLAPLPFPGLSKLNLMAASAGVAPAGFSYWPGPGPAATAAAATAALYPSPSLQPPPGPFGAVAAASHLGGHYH
To be noted: protein: recombinant; tags: N-terminal GST; dsDNA, one strand shown. Put shortly:
(§1)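 After expression in yeast as GST fusions, human transcription factors were bound to glutathione beads, DNA-barcoded and mixed with a tag-only sample. The pools were incubated with 200 nmole of a 16-mer random double-stranded DNA library in Tris/NaCl/DTT/glycerol buffer (30 min, room temperature), washed and crosslinked with 0.1% formaldehyde. Proximity ligation with BsaI/T4 ligase ran for 1 h at 37 °C, before PCR amplification and sequencing on an Illumina NextSeq500. Binding signal is a hexamer's read frequency for a factor divided by its frequency for the tag-only sample.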

In assay [2] the target is ETV5 (Homo sapiens, UniProt P41161 1-510). To be noted: protein: recombinant; tags: N-terminal GST; dsDNA, one strand shown. Put shortly:
as §1

The target of assay [3] is HSF1 (Homo sapiens, UniProt Q00613 1-529). To be noted: protein: recombinant; tags: N-terminal GST; chain copies: 3; dsDNA, one strand shown. A digest of the protocol:
as §1

Assay [4] has as its target T2, SPIC (Homo sapiens, UniProt Q8N5J4 1-248).
T2 sequence: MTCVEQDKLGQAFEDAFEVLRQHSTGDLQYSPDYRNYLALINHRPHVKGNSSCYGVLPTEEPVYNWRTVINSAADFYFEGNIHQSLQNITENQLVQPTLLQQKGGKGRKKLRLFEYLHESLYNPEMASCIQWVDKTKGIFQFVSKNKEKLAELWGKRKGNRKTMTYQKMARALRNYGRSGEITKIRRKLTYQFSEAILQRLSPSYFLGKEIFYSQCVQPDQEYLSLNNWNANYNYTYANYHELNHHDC
The settings on record: protein: recombinant; tags: N-terminal GST; dsDNA, one strand shown. A digest of the protocol: as §1

For assay [5], the target named is ELF4 (Homo sapiens, UniProt Q99607 1-663). The settings on record: protein: recombinant; tags: N-terminal GST; dsDNA, one strand shown. A digest of the protocol:
as §1

The target of assay [6] is T3, ELK4 (Homo sapiens, UniProt P28324-2 1-405).
T3 sequence: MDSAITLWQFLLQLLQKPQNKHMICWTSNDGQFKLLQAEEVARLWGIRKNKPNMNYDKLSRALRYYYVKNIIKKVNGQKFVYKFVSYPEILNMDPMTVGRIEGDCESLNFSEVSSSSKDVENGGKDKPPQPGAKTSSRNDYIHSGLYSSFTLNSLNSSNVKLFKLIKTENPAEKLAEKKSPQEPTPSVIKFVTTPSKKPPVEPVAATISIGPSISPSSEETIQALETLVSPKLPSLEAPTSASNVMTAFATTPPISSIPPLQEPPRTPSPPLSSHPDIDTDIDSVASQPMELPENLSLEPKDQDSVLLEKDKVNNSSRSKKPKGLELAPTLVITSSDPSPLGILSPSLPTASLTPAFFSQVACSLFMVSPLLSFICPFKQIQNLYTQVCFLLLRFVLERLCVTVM
To be noted: protein: recombinant; tags: N-terminal GST; dsDNA, one strand shown. A digest of the protocol:
as §1

In assay [7] the target is T4, ETV2 (Homo sapiens, UniProt O00321 1-342).
T4 sequence: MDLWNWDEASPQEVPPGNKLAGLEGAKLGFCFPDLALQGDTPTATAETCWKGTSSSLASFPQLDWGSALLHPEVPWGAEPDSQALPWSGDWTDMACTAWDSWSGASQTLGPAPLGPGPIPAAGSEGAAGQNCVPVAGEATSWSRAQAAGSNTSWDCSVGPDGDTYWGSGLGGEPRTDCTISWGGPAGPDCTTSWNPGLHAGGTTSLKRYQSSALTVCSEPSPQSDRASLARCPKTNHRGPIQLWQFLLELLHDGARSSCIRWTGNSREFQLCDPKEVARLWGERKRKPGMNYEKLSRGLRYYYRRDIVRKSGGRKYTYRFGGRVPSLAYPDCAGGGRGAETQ
To be noted: protein: recombinant; tags: N-terminal GST; dsDNA, one strand shown. A digest of the protocol:
as §1

The target in assay [8] is T5, ELF3 (Homo sapiens, UniProt P78545 1-371).
T5 sequence: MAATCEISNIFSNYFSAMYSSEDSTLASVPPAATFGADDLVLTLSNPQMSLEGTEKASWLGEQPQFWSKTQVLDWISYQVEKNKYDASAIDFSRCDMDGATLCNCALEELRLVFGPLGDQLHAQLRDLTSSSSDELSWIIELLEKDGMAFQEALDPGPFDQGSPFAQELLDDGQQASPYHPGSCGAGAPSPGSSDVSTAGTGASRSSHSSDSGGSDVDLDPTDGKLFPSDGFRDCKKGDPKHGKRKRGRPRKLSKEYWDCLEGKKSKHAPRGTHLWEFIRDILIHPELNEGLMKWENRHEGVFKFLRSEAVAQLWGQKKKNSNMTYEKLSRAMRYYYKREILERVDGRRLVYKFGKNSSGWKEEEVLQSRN
The settings on record: protein: recombinant; tags: N-terminal GST; dsDNA, one strand shown. Put shortly: as §1

For assay [9], the target named is CRX (Homo sapiens, UniProt O43186 1-299). The settings on record: protein: recombinant; tags: N-terminal GST; dsDNA, one strand shown. A digest of the protocol: as §1
The target in assay [10] is ETV1 (Homo sapiens, UniProt P50549 1-477). The settings on record: protein: recombinant; tags: N-terminal GST; dsDNA, one strand shown. A digest of the protocol:
as §1

Sequence of HSF1 (Q00613 whole entry): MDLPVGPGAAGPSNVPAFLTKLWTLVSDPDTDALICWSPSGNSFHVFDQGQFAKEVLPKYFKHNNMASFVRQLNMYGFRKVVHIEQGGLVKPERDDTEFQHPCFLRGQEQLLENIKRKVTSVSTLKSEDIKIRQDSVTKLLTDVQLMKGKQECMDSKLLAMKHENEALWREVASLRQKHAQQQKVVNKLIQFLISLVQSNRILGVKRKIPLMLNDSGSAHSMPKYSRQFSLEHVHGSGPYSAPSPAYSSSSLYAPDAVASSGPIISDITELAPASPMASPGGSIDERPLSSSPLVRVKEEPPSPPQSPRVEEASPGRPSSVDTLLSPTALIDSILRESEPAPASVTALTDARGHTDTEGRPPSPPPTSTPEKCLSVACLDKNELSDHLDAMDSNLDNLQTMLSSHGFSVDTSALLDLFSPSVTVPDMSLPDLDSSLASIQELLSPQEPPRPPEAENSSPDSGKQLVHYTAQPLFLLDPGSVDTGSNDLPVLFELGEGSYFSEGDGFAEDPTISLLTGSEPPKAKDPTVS
Sequence of ETV1 (P50549 whole entry): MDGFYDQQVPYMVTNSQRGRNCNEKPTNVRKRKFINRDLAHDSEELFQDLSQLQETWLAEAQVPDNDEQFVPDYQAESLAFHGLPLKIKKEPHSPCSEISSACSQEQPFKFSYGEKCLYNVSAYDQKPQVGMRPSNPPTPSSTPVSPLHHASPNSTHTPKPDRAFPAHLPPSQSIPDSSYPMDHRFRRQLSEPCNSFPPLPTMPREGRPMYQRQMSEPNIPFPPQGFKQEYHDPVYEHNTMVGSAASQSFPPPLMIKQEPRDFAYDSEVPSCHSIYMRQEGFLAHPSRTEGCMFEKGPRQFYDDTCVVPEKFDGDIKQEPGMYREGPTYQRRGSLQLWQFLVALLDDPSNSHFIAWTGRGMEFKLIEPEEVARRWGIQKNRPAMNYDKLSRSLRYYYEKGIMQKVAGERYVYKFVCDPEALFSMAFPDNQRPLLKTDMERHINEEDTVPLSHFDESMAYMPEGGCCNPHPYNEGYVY
Sequence of CRX (O43186 whole entry): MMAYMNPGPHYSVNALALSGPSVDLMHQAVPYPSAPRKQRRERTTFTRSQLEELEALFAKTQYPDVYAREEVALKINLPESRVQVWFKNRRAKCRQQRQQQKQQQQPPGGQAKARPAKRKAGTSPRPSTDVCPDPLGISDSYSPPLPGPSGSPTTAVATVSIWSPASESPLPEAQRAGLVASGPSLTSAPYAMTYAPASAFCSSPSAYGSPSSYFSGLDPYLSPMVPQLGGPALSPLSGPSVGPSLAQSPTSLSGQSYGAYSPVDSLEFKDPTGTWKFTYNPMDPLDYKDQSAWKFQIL
Sequence of ETV5 (P41161 whole entry): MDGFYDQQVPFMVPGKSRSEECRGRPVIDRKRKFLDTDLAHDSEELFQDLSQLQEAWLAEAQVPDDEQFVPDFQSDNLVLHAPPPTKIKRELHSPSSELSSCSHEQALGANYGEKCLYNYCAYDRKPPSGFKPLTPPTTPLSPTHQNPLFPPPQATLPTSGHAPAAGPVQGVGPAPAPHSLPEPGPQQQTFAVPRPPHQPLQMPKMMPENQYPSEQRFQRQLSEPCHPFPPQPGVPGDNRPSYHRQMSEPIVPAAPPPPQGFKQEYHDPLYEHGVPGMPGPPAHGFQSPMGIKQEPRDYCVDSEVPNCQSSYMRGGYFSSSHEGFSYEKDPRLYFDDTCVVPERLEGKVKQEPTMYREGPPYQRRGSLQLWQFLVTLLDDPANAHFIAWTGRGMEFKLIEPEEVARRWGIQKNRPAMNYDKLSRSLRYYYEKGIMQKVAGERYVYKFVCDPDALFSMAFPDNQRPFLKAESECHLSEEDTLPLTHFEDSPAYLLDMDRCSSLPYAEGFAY
Sequence of ELF4 (Q99607 whole entry): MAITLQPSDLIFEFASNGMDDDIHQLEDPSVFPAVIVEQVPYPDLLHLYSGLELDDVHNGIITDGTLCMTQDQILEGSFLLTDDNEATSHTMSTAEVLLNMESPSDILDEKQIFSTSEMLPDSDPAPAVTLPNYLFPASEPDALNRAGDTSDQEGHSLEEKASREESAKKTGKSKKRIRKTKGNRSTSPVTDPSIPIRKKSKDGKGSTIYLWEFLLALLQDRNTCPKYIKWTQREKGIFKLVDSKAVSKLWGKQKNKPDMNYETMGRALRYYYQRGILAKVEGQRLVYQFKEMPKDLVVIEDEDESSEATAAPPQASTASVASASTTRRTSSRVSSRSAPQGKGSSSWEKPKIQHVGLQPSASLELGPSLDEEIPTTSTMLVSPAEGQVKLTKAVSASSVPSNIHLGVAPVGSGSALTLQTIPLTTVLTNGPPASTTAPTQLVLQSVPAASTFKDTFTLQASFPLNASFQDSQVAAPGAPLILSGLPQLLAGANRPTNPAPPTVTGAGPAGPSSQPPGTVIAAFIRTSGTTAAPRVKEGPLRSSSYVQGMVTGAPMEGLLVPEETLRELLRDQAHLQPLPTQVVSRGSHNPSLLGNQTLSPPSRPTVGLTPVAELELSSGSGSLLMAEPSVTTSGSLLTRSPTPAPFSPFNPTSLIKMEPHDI

On to AAGCCT, for which the binding signal was 1.2 fold enrichment (6-mer frequency, TF over GST control) in assay [1]; 1.21 fold enrichment (6-mer frequency, TF over GST control) in [2]; 1.5 fold enrichment (6-mer frequency, TF over GST control) in [3]; 1.26 fold enrichment (6-mer frequency, TF over GST control) in assay [4]; 1.24 fold enrichment (6-mer frequency, TF over GST control) in assay [5]; 1.14 fold enrichment (6-mer frequency, TF over GST control) in assay [6]. Moreover, the binding signal in assay [7] is 1.19 fold enrichment (6-mer frequency, TF over GST control); in assay [8], 1.18 fold enrichment (6-mer frequency, TF over GST control); in [9], 1.97 fold enrichment (6-mer frequency, TF over GST control); in [10], 1.18 fold enrichment (6-mer frequency, TF over GST control).
As for CTCTAC, the binding signal was 1.57 fold enrichment (6-mer frequency, TF over GST control) in assay [1]; 1.33 fold enrichment (6-mer frequency, TF over GST control) in assay [2]; 1.37 fold enrichment (6-mer frequency, TF over GST control) in assay [3]; 1.51 fold enrichment (6-mer frequency, TF over GST control) in assay [4]; 1.46 fold enrichment (6-mer frequency, TF over GST control) in assay [5]; 1.38 fold enrichment (6-mer frequency, TF over GST control) in assay [6]. Further, the binding signal in assay [7] is 1.35 fold enrichment (6-mer frequency, TF over GST control); in assay [8] it was 1.47 fold enrichment (6-mer frequency, TF over GST control); in assay [9] it was 1.18 fold enrichment (6-mer frequency, TF over GST control); in assay [10], 1.4 fold enrichment (6-mer frequency, TF over GST control).
For the sequence ACATAT, the binding signal in assay [1] was 1.29 fold enrichment (6-mer frequency, TF over GST control); in assay [2], 1.32 fold enrichment (6-mer frequency, TF over GST control); in assay [3], 1.04 fold enrichment (6-mer frequency, TF over GST control); in assay [4], 1.36 fold enrichment (6-mer frequency, TF over GST control); in [5], 1.3 fold enrichment (6-mer frequency, TF over GST control); in assay [6], 1.22 fold enrichment (6-mer frequency, TF over GST control). Moreover, the binding signal was 1.28 fold enrichment (6-mer frequency, TF over GST control) in assay [7]; 1.25 fold enrichment (6-mer frequency, TF over GST control) in assay [8]; 1.12 fold enrichment (6-mer frequency, TF over GST control) in assay [9]; 1.26 fold enrichment (6-mer frequency, TF over GST control) in assay [10].
As to CCAATT, the binding signal is 1.23 fold enrichment (6-mer frequency, TF over GST control) in [1]; 1.26 fold enrichment (6-mer frequency, TF over GST control) in assay [2]; 1.09 fold enrichment (6-mer frequency, TF over GST control) in assay [3]; 1.31 fold enrichment (6-mer frequency, TF over GST control) in assay [4]; 1.32 fold enrichment (6-mer frequency, TF over GST control) in assay [5]; 1.09 fold enrichment (6-mer frequency, TF over GST control) in assay [6]. In addition, the binding signal was 1.27 fold enrichment (6-mer frequency, TF over GST control) in [7]; 1.39 fold enrichment (6-mer frequency, TF over GST control) in assay [8]; 1.05 fold enrichment (6-mer frequency, TF over GST control) in [9]; 1.26 fold enrichment (6-mer frequency, TF over GST control) in assay [10].
As for CTTAGC, the binding signal in assay [1] is 1.12 fold enrichment (6-mer frequency, TF over GST control); in assay [2], 1.18 fold enrichment (6-mer frequency, TF over GST control); in assay [3], 1.47 fold enrichment (6-mer frequency, TF over GST control); in assay [4], 1.35 fold enrichment (6-mer frequency, TF over GST control); in [5], 1.28 fold enrichment (6-mer frequency, TF over GST control); in [6] it was 1.21 fold enrichment (6-mer frequency, TF over GST control). Also, the binding signal is 1.3 fold enrichment (6-mer frequency, TF over GST control) in assay [7]; 1.07 fold enrichment (6-mer frequency, TF over GST control) in assay [8]; 2.17 fold enrichment (6-mer frequency, TF over GST control) in assay [9]; 1.24 fold enrichment (6-mer frequency, TF over GST control) in assay [10].
With CCCTTC, the binding signal in [1] was 1.47 fold enrichment (6-mer frequency, TF over GST control); in assay [2] it was 1.54 fold enrichment (6-mer frequency, TF over GST control); in [3], 1.35 fold enrichment (6-mer frequency, TF over GST control); in assay [4] it was 1.19 fold enrichment (6-mer frequency, TF over GST control); in assay [5], 1.49 fold enrichment (6-mer frequency, TF over GST control); in assay [6], 1.35 fold enrichment (6-mer frequency, TF over GST control). The binding signal in assay [7] was 1.33 fold enrichment (6-mer frequency, TF over GST control); in [8] it was 1.46 fold enrichment (6-mer frequency, TF over GST control); in assay [9] it was 1.05 fold enrichment (6-mer frequency, TF over GST control); in [10] it was 1.51 fold enrichment (6-mer frequency, TF over GST control).
As for ATTTCG, the binding signal in [1] is 1.25 fold enrichment (6-mer frequency, TF over GST control); in assay [2] it was 1.26 fold enrichment (6-mer frequency, TF over GST control); in [3], 1.63 fold enrichment (6-mer frequency, TF over GST control); in assay [4] it was 1.26 fold enrichment (6-mer frequency, TF over GST control); in assay [5], 1.29 fold enrichment (6-mer frequency, TF over GST control); in assay [6], 1.49 fold enrichment (6-mer frequency, TF over GST control). Besides, the binding signal is 1.22 fold enrichment (6-mer frequency, TF over GST control) in assay [7]; 1.2 fold enrichment (6-mer frequency, TF over GST control) in assay [8]; 1.45 fold enrichment (6-mer frequency, TF over GST control) in assay [9]; 1.34 fold enrichment (6-mer frequency, TF over GST control) in assay [10].
